From PubChem BioAssay
Only some compounds are listed: those with a hit (about 2.7% of all), similar ones and a draw of the others.
TMEM16A inh – TMEM16A chloride channel inhibitors, primary screen, cell-based, HTS; normalized B-score (activity score, 25-100; higher = stronger inhibition) at 10 µM; HEK293 TMEM16A/YFP iodide influx fluorescence, ionomycin; Anoctamin-1 (Mus musculus), Q8BHY3; AID 588511, 2011; 310,000 tested, 1.2% active;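 active = ratio plate-corrected score three or more library SD toward inhibition, starting fluorescence score within five deviations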;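 also: score derived from kinetic fluorescence span divided by baseline fluorescence per well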
IDE cell inh – human IDE inhibitors in live cells, primary screen, fluorescence polarization, HEK cells, FAbetaB substrate; Insulin-degrading enzyme (Homo sapiens), P14735; FAbetaB cleavage; inhibition, % at 5.59 µM; 320,000 tested, 0.41% active; AID 434962, 2010;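 active = percent inhibition above the average of all tested compounds plus 3 SD, set per screening campaign, cut at about 16% in these data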;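 also: IDE supplied by intact live HEK cells; FP after avidin binding of uncleaved biotin substrate so inhibition keeps polarization high; 0% = DMSO wells and 100% = 60 µM reference IDE inhibitor Ii1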
ANO1 activ – TMEM16A chloride channel activators or potentiators, primary screen, cell-based, HTS; HEK293 TMEM16A/YFP-H148Q/I152L, iodide quench fluorescence; stronger effect = lower value; AID 623877, 2012; B-score at 10 µM; 340,000 tested, 0.3% active;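 active = fluorescence-ratio B-score plate-corrected deviation score at least 3 library SD below zero, with starting fluorescence score within 5 deviations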;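 also: channel opened by trigger with iodide after compound preincubation; score built on the fluorescence ratio of max minus min over baseline; more negative score means more quench and so TMEM16A activation or potentiation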
IDE cell activ – human IDE activators in live cells, primary screen, fluorescence polarization, HEK cells, FAbeta-B substrate; 340,000 tested, 0.073% active; Insulin-degrading enzyme (Homo sapiens), P14735; activation, % at 5.96 µM; FAbeta-B cleavage; 0% vehicle, 100% cell-free pure enzyme wells;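 active = activation above the mean of all tested compounds plus 3 SD, set per screening campaign, cut at about 17% in these data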
CHT block – inhibitors of human choline transporter CHT; High affinity choline transporter 1 (Homo sapiens), Q9GZV3; CHT-expressing cells, membrane potential dye, choline response; stronger effect = lower value; 310,000 tested, 0.86% active; B-score at 10 µM;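 active = B-score over 3 SD under the library average, and starting fluorescence ratio not unusually high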;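 also: choline stimulus applied at its EC90 after an EC20 pre-addition; B-score computed on integrated fluorescence ratio after choline addition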
Target sequence (Q9GZV3 whole entry, looked up): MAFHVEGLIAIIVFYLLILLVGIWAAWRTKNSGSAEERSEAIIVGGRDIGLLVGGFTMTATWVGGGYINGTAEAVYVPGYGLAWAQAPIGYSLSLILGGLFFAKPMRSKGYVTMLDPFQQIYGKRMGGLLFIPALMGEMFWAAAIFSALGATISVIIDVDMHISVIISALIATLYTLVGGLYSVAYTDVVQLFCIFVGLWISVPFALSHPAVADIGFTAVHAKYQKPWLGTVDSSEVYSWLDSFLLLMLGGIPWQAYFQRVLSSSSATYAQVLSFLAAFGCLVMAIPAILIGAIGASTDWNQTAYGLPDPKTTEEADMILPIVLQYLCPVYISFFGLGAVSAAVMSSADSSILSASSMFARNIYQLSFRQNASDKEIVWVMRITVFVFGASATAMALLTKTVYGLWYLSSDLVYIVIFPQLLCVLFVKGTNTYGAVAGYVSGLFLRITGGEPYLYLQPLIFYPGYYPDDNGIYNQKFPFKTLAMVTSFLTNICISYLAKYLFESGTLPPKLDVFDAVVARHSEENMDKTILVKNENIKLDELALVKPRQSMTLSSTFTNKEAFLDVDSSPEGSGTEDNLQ
CHT PAM – CHT positive allosteric modulators, primary screen, cell-based, membrane potential dye, choline EC20 | High affinity choline transporter 1 (Homo sapiens), Q9GZV3 | CHT-expressing cells; stronger effect = higher value; LV-AA mutant CHT in HEK293 cells | B-score at 10 µM | 310,000 tested, 0.49% active | AID 488977, 2010;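 active = initial fluorescence not abnormally high and integrated response B-score, plate-corrected, over 3 SD above library mean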
CHT activ conf – CHT activators, confirmation, cell-based, membrane potential dye, duplicate | shares compounds with CHT PAM | CHT-expressing cells, membrane potential dye fluorescence (FDSS); % of choline EC20–EC90 response window; HEK293 expressing CHT LV-AA mutant; choline added at its EC20 | activation, % at 10 µM | 2,500 tested, 91% active | AID 504833, 2011;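 active = primary screen active, with duplicate mean activation above negative control mean plus 3 SD, cut at about 11% in these data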
HEK293 MP dye – membrane potential response in parental HEK293 cells, counter-screen for CHT activator project, cell-based, membrane potential dye. shares compounds with CHT PAM. membrane potential dye fluorescence (FDSS); measured after EC20 choline addition. ratio readout change at 10 µM, hits read low. 2,500 tested, 62% active;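 active = duplicate-averaged ratio beyond 3 SD from buffer wells, up or down, though filed actives are nearly all decreases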
An asterisk follows results filed as active; i = inactive; . = no result shown.

SMILES	TMEM16A inh	IDE cell inh	ANO1 activ	IDE cell activ	CHT block	CHT PAM	CHT activ conf	HEK293 MP dye
Cc1ccc(C(=O)c2cc([N+](=O)[O-])ccc2N2CCN(C)CC2)cc1	i	2	i	-3	i	12*	38*	i
CCN(CC)c1nc(N)c2c(N)nc3c(c2c1C#N)CC(c1ccccc1)O3 (centres undefined)	i	10	i	-8	i	6.5*	26*	i
O=C(C[C@@H]1C/C=C/CC[C@H](Cc2ccc(F)cc2)C(=O)OC[C@@H](Cc2ccccc2)NC1=O)N[C@H](CO)Cc1ccccc1	.	2	i	2	.	.	.	.
CCCOc1c(OC)cccc1C1CC(=O)Nc2cc3c(cc21)OCO3 (centres undefined)	i	2	i	-2	i	i	.	.
CCOC(=O)C1(CCOc2ccccc2)CCN(Cc2cccn2-c2ncccn2)CC1	i	2	i	1	i	15*	38*	i
Cc1cc(C)c2c(c1)/C(=N\N=c1\sc3ccccc3n1C)C(=O)N2	i	-4	i	7	i	i	23*	i
Cc1cc(NCCCN2CCOCC2)n2nc(C)c(-c3ccc(F)cc3)c2n1	i	3	i	-1	i	i	52*	-65*
COc1ccc(N(CC(=O)N/N=C(\C)c2ccccc2)S(=O)(=O)c2ccccc2)cc1	i	3	i	6	i	i	.	.
Cn1c(N)c(C(=O)COC(=O)c2ccc(Cl)nc2)c(=O)n(C)c1=O	i	-1	i	-4	i	7.5*	22*	-31*
Cc1cccc(NC(=O)C2=C(O)c3ccccc3N(C)S2(=O)=O)c1	i	0	i	7	i	i	-2	-28*
COc1ccc(Nc2ccc3c(c2)=NC2(CCCCC2)[N+]=3[O-])cc1	i	-4	i	0	i	7.2*	51*	-73*
NC(=O)c1ccccc1NC(=S)NC(=O)CCc1ccccc1	i	-5	i	3	i	i	9	i
Cc1cc(C)nc(/N=C(\N)Nc2ccc(S(=O)(=O)Nc3nc(C)cc(C)n3)cc2)n1	i	4	.	.	i	8.7*	59*	-58*
COc1ccc(S(=O)(=O)N2CCC(C(=O)N(C)Cc3ccc(C)o3)CC2)cc1OC	.	-3	i	1	.	.	.	.
CN(CCNC(=O)c1cn(C)c2ccc(S(=O)(=O)N(C)C)cc2c1=O)CCc1ccccc1	i	2	i	3	i	i	23*	-26*
Cc1ccc(SC(C)C(=O)Nc2ccccc2-c2ccccc2)cc1 (centres undefined)	i	-2	i	-4	i	i	7	i
O=C(CCOc1ccccc1)Nc1ccc(S(=O)(=O)Nc2ncccn2)cc1	.	-5	i	-2	.	.	.	.
CC1=C(C(N)=O)C(c2ccc(Br)cc2)n2nc(CCCO)nc2N1 (centres undefined)	i	4	i	3	i	i	.	.
COc1ccccc1C(=O)NCC(=O)OCC(=O)N1CC(C)OC(C)C1 (centres undefined)	.	.	i	0	.	.	.	.
CCc1cccc(C)c1NC(=O)CN(C)Cc1ccc(Br)cc1	i	-4	i	4	i	i	24*	i
